Measured values taken from the supplement of paper PMC6555819.

What was measured:
Assay in all cases: PBM binding z-score (relative to random genomic background probes); higher = stronger binding; sequences stand for … in GC…GCGATTGACAGCGTAGAATGAAGG
[1] = test system: FXR:RXRa (NR concentration 270 nM, RXRa partner concentration 90 nM)
In short: (§1)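 Each nuclear receptor dimer, without ligand, was incubated for 1 h on custom Agilent 4×180K protein-binding microarrays. Binding was detected with antibodies against each partner (one per run), and scanned fluorescence was regression-normalized. The binding z-scores are referenced to random human genomic background probes.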

[2] = test system: LXRa:RXRa (NR concentration 270 nM, RXRa partner concentration 90 nM)
In short: as §1

[3] = test system: LXRa homodimer (NR concentration 270 nM)
In short: as §1

[4] = test system: LXRb:RXRa (NR concentration 270 nM, RXRa partner concentration 90 nM)
In short: as §1

[5] = test system: LXRb homodimer (NR concentration 270 nM)
In short: as §1

[6] = test system: PPARa:RXRa (NR concentration 270 nM, RXRa partner concentration 90 nM)
In short: as §1

[7] = test system: PPARg:RXRa (NR concentration 180 nM, RXRa partner concentration 90 nM)
In short: as §1

[8] = test system: PPARg:RXRa 270nM:90nM, anti-RXR (NR concentration 270 nM, RXRa partner concentration 90 nM)
In short: as §1

[9] = test system: PPARg:RXRa 30nM:10nM, anti-RXR (NR concentration 30 nM, RXRa partner concentration 10 nM)
In short: as §1

[10] = test system: PPARg:RXRa 90nM:30nM, anti-RXR (NR concentration 90 nM, RXRa partner concentration 30 nM)
In short: as §1

[11] = test system: PPARg:RXRa DBDmut IVT, anti-RXR (DBD mutation: RXRa K156A/R161A, NR concentration 270 nM, RXRa partner concentration 90 nM)
In short: as §1

[12] = test system: PPARg:RXRa IVT, anti-PPARg (NR concentration 270 nM, RXRa partner concentration 90 nM)
In short: as §1

[13] = test system: PPARg DBDmut:RXRa IVT, anti-PPARg (DBD mutation: PPARg1 K132A/R137A, NR concentration 270 nM, RXRa partner concentration 90 nM)
In short: as §1

[14] = test system: PPARg DBDmut IVT, anti-PPARg (DBD mutation: PPARg1 K132A/R137A, NR concentration 270 nM)
In short: as §1

[15] = test system: PPARg homodimer (NR concentration 180 nM)
In short: as §1

[16] = test system: PXR:RXRa (NR concentration 270 nM, RXRa partner concentration 90 nM)
In short: as §1

[17] = test system: PXR homodimer (NR concentration 270 nM)
In short: as §1

[18] = test system: RARa:RXR (NR concentration 270 nM, RXRa partner concentration 90 nM)
In short: as §1

[19] = test system: RARa homodimer (NR concentration 270 nM)
In short: as §1

[20] = test system: RARb:RXRa (NR concentration 270 nM, RXRa partner concentration 90 nM)
In short: as §1

Sequence	PBM binding z-score [1]	PBM binding z-score [2]	PBM binding z-score [3]	PBM binding z-score [4]	PBM binding z-score [5]	PBM binding z-score [6]	PBM binding z-score [7]	PBM binding z-score [8]	PBM binding z-score [9]	PBM binding z-score [10]	PBM binding z-score [11]	PBM binding z-score [12]	PBM binding z-score [13]	PBM binding z-score [14]	PBM binding z-score [15]	PBM binding z-score [16]	PBM binding z-score [17]	PBM binding z-score [18]	PBM binding z-score [19]	PBM binding z-score [20]
CCTACTGTGCCAAGGTCATTGATCAGTCAAAGCA	3.24	3.74	1.67	3.26	0.681	4.05	3.18	3.78	1.24	2.83	3.52	3.07	-0.148	0.41	2.81	3.87	1.91	3.76	1.37	3.28
CCTGCTAGGTCATGGTCCGCTAATCTACAGTATG	3.61	2.3	0.0178	1.67	-0.223	3.46	2.34	2.78	0.499	1.74	4.12	3.6	-0.11	-0.235	0.575	1.29	-0.433	2.09	-0.439	3.88
TCTGCTAGGTCAACGATGGTCAGCTAGTCTGCTA	3.29	2.53	-0.369	1.39	-0.445	3.44	2.46	2.9	1.75	2.53	3.64	4.26	-0.411	-0.961	0.415	1.42	-1.07	2.26	-1.08	4.06
AGAATGAGGTAAAGATCAGGGAAACAGAATACAT	0.438	0.311	-0.176	0.517	-0.108	0.991	2	2.05	0.928	1.67	1.72	1.73	1.8	0.935	0.296	0.125	0.151	0.265	0.446	0.258
